The conditions of assay [1]: Ebola virus entry assay, blue channel fluorescence.
The conditions of assay [2]: Ebola virus entry assay, green fluorescence channel.
For assay [3] the following is noted: Ebola virus entry assay, ratio channel readout.

In general, AC50 refers to the concentration giving half of the maximal activity seen.

For part of these data: Potency and affinity values are given separately. Calls of active or inactive are those of the source. The call rests on the fitted dose curve.

With `O=P(O)(O)C(Sc1ccc(Cl)cc1)P(=O)(O)O`, the call in assay [1], in assay [2] and in assay [3] was inactive.

As to `CCN1C(=O)NC(c2ccccc2)C1=O` (centres undefined), the molecule was called inactive in assay [1], in assay [2] and in assay [3].

On to `CC(C)[C@H](N)C(=O)OCC(CO)OCn1cnc2c(=O)[nH]c(N)nc21` (some centres undefined), for which the result in assay [1], in assay [2] and in assay [3] was inactive.

Consider `COc1cc([C@@H]2c3cc4c(cc3[C@@H](O[C@@H]3O[C@@H]5CO[C@@H](c6cccs6)O[C@@H]5[C@H](O)[C@@H]3O)[C@H]3COC(=O)[C@H]23)OCO4)cc(OC)c1O`, for which the call in assay [1], in assay [2] and in assay [3] was inactive.

Take `O=C1Nc2ccc(Cl)cc2C(c2ccccc2Cl)=NC1O` (centres undefined): the molecule was called inactive in assay [1], in assay [2] and in assay [3].

Regarding `CN/C(=C\[N+](=O)[O-])NCCSCc1csc(CN(C)C)n1`, the outcome in assay [1], in assay [2] and in assay [3] was inactive.

Consider `OCC(S)CS` (centres undefined), for which the molecule was called inactive in assay [1], in assay [2] and in assay [3].

As to `CC[C@H](C)C(=O)O[C@H]1C[C@H](O)C=C2C=C[C@H](C)[C@H](CC[C@@H](O)C[C@@H](O)CC(=O)O)[C@H]21`, the result in assay [1], in assay [2] and in assay [3] was inactive.

As to `CC1(C)S[C@@H]2[C@H](NC(=O)[C@H](N)c3ccc(O)cc3)C(=O)N2[C@H]1C(=O)O`, the result in assay [1] and in assay [2] was inactive.

For the molecule `CC=CC1=C(C(=O)O)N2C(=O)[C@H](NC(=O)[C@H](N)c3ccc(O)cc3)[C@@H]2SC1`, the outcome in assay [1], in assay [2] and in assay [3] was inactive.

On to `CC(CCc1ccccc1)NCC(O)c1ccc(O)c(C(N)=O)c1` (centres undefined), for which the molecule was classed as inactive in assay [1], in assay [2] and in assay [3].

With `CO[C@H]1C[C@@H]2CC[C@@H](C)[C@@](O)(O2)C(=O)C(=O)N2CCCC[C@@H]2C(=O)O[C@H]([C@@H](C)C[C@@H]2CC[C@H](O)[C@H](OC)C2)CC(=O)[C@H](C)C=C(C)[C@@H](O)[C@@H](OC)C(=O)[C@H](C)C[C@H](C)C=CC=CC=C1C`, the molecule was classed as inactive in assay [1], in assay [2] and in assay [3].

Turning to `NC(=O)[C@@H]1CCCN1C(=O)[C@H](Cc1cnc[nH]1)NC(=O)[C@@H]1CCC(=O)N1`, the molecule was called inactive in assay [1], in assay [2] and in assay [3].

As to `C[C@@H]1[C@H](O)[C@@H](C)/C=C/C=C\C=C\C=C\C=C\C=C\C=C\[C@H](O[C@@H]2O[C@H](C)[C@@H](O)[C@H](N)[C@@H]2O)C[C@@H]2O[C@](O)(C[C@@H](O)C[C@@H](O)[C@H](O)CC[C@@H](O)C[C@@H](O)CC(=O)O[C@H]1C)C[C@H](O)[C@H]2C(=O)O` (stereo in doubt), the call in assay [1], in assay [2] and in assay [3] was inactive.

For `Nc1nc(=O)n([C@@H]2CS[C@H](CO)O2)cc1F`, the outcome in assay [1], in assay [2] and in assay [3] was inactive.

As to `CCN1CC(CCN2CCOCC2)C(c2ccccc2)(c2ccccc2)C1=O` (centres undefined), the call in assay [1], in assay [2] and in assay [3] was inactive.

Take `COc1cc(NS(C)(=O)=O)ccc1Nc1c2ccccc2nc2ccccc12`: the outcome in assay [1], in assay [2] and in assay [3] was inactive.

With `CC(=O)O[C@H]1C(=O)[C@@]2(C)[C@H]([C@H](OC(=O)c3ccccc3)[C@]3(O)C[C@H](OC(=O)[C@H](O)[C@@H](NC(=O)c4ccccc4)c4ccccc4)C(C)=C1C3(C)C)[C@]1(OC(C)=O)CO[C@@H]1C[C@@H]2O`, the outcome in assay [1], in assay [2] and in assay [3] was inactive.

As to `C[N+]1(C)CCCC(OC(=O)C(O)(c2ccccc2)c2ccccc2)C1` (centres undefined), the molecule was classed as inactive in assay [1], in assay [2] and in assay [3].

In the case of `CCCCCCCN(CC)CCCC(O)c1ccc(NS(C)(=O)=O)cc1` (centres undefined), the call in assay [1], in assay [2] and in assay [3] was inactive.

Consider `CCCc1nc(C(C)(C)O)c(C(=O)OCc2oc(=O)oc2C)n1Cc1ccc(-c2ccccc2-c2nn[nH]n2)cc1`, for which the call in assay [1] and in assay [2] was inactive.

Regarding `CC[C@H]1OC(=O)[C@H](C)[C@@H](O[C@H]2C[C@@](C)(OC)[C@@H](O)[C@H](C)O2)C(C)[C@@H](O[C@@H]2O[C@H](C)C[C@H](N(C)C)[C@@H]2O)[C@](C)(OC)C[C@@H](C)C(=O)[C@H](C)[C@@H](O)[C@]1(C)O` (some centres undefined), the values for the concentration at half-maximal activity (AC50) in assay [1] and in assay [3] were 7.94 µM (active) and 7.95 µM (active), respectively. The molecule was classed as inactive in assay [2].

Regarding `CO[C@@H]1[C@@H](O[C@@H]2O[C@H](C)[C@@H](O[C@H]3C[C@@](C)(O)[C@@H](O)[C@H](C)O3)[C@H](N(C)C)[C@H]2O)[C@@H](CC=O)C[C@@H](C)[C@@H](O[C@@H]2CC[C@H](N(C)C)[C@@H](C)O2)/C=C/C=C/C[C@@H](C)OC(=O)C[C@H]1O`, the outcome in assay [1], in assay [2] and in assay [3] was inactive.

For the molecule `Nc1nc(Cl)nc2c1ncn2[C@H]1C[C@H](O)[C@@H](CO)O1`, the result in assay [1], in assay [2] and in assay [3] was inactive.

As to `CO/N=C(\C(=O)N[C@@H]1C(=O)N2C(C(=O)O)=C(C[N+]3(C)CCCC3)CS[C@H]12)c1csc(N)n1`, the molecule was called inactive in assay [1], in assay [2] and in assay [3].

In the case of `Nc1nc(NC2CC2)c2ncn([C@@H]3C=C[C@@H](CO)C3)c2n1`, the molecule was called inactive in assay [1], in assay [2] and in assay [3].

As for `CC(C)CN(C[C@@H](O)[C@H](Cc1ccccc1)NC(=O)O[C@@H]1CCOC1)S(=O)(=O)c1ccc(N)cc1`, the result in assay [1], in assay [2] and in assay [3] was inactive.

For the molecule `CN[C@@H](C)Cc1ccccc1`, the result in assay [1], in assay [2] and in assay [3] was inactive.

Consider `NC(=O)N1c2ccccc2C=Cc2ccccc21`, for which the call in assay [1], in assay [2] and in assay [3] was inactive.

As for `C[N+](C)(C)CC(O)CC(=O)[O-]` (centres undefined), the result in assay [1], in assay [2] and in assay [3] was inactive.

As to `C=C1[C@H](CO)[C@@H](O)C[C@@H]1n1cnc2c(=O)[nH]c(N)nc21`, the outcome in assay [1], in assay [2] and in assay [3] was inactive.

For the molecule `CO[C@H]1C=CO[C@@]2(C)Oc3c(C)c(O)c4c(O)c(c5c(c4c3C2=O)=NC2(CCN(CC(C)C)CC2)N=5)NC(=O)/C(C)=C\C=C/[C@H](C)[C@H](O)[C@@H](C)[C@@H](O)[C@@H](C)[C@H](OC(C)=O)[C@@H]1C`, the molecule was classed as inactive in assay [1], in assay [2] and in assay [3].

With `C[N+]1(C)[C@@H]2CC(OC(=O)C(O)(c3cccs3)c3cccs3)C[C@H]1[C@@H]1O[C@@H]12` (some centres undefined), the molecule was classed as inactive in assay [1], in assay [2] and in assay [3].

For the molecule `CN(C)CCOc1ccc(/C(=C(/CCCl)c2ccccc2)c2ccccc2)cc1`, in assay [1], the half-maximal activity concentration (AC50) was 4.47 µM (active). Besides, the molecule was called inactive in assay [2] and in assay [3].

Regarding `CC[C@H]1OC(=O)[C@H](C)C(=O)[C@H](C)[C@@H](O[C@@H]2O[C@H](C)C[C@H](N(C)C)[C@H]2O)[C@](C)(OC)C[C@@H](C)C(=O)[C@H](C)[C@H]2N(CCCCn3cnc(-c4cccnc4)c3)C(=O)O[C@]12C`, the outcome in assay [1], in assay [2] and in assay [3] was inactive.

With `CC(C)(S)[C@@H](N)C(=O)O`, the molecule was called inactive in assay [1], in assay [2] and in assay [3].

In the case of `COc1cc([C@@H]2c3cc4c(cc3[C@@H](O[C@@H]3O[C@@H]5CO[C@@H](C)O[C@H]5[C@H](O)[C@H]3O)[C@H]3COC(=O)[C@H]23)OCO4)cc(OC)c1O`, the molecule was called inactive in assay [1] and in assay [2].

`CCCCCCCCCCCCCCCC(=O)OCCC1CCN(CCCN2c3ccccc3Sc3ccc(S(=O)(=O)N(C)C)cc32)CC1`: the outcome in assay [1], in assay [2] and in assay [3] was inactive.

Regarding `CN1[C@@H]2CC[C@H]1CC(OC(c1ccccc1)c1ccccc1)C2` (some centres undefined), the AC50 was 5.01 µM (active) in assay [1] and 3.55 µM (active) in assay [3]. Also, the call in assay [2] was inactive.

For the molecule `CN1CCN2c3ncccc3Cc3ccccc3C2C1` (centres undefined), the molecule was classed as inactive in assay [1], in assay [2] and in assay [3].

In the case of `CN1CCN(C(c2ccccc2)c2ccc(Cl)cc2)CC1` (centres undefined), the AC50 in assay [1] was 12.6 µM (active). In addition, the molecule was called inactive in assay [2] and in assay [3].

On to `COc1cc(C)c(/C=C/C(C)=C/C=C/C(C)=C/C(=O)O)c(C)c1C`, for which the call in assay [1], in assay [2] and in assay [3] was inactive.

Take `O=C(O)c1cc(N=Nc2ccc(O)c(C(=O)O)c2)ccc1O`: the result in assay [1], in assay [2] and in assay [3] was inactive.

In the case of `S=P(N1CC1)(N1CC1)N1CC1`, the molecule was classed as inactive in assay [1], in assay [2] and in assay [3].

In the case of `COc1ccnc(CS(=O)c2nc3cc(OC(F)F)ccc3[nH]2)c1OC` (centres undefined), the molecule was called inactive in assay [1], in assay [2] and in assay [3].

With `CNNCc1ccc(C(=O)NC(C)C)cc1`, the molecule was classed as inactive in assay [1], in assay [2] and in assay [3].

`CO/N=C(\C(=O)N[C@@H]1C(=O)N2C(C(=O)O)=CCS[C@H]12)c1csc(N)n1`: the molecule was classed as inactive in assay [1], in assay [2] and in assay [3].

Turning to `C[C@@H]1O[C@@H](O[C@H]2CC[C@@]3(C)[C@H](CC[C@@H]4[C@H]3C[C@@H](O)[C@]3(C)[C@@H](C5=CC(=O)OC5)CC[C@]43O)C2)C[C@H](O)[C@@H]1O[C@H]1C[C@H](O)[C@H](O[C@H]2C[C@H](O)[C@@H](O)[C@@H](C)O2)[C@H](C)O1` (stereo in doubt), the AC50 in assay [1] was 1 µM (active). Besides, the molecule was called inactive in assay [2] and in assay [3].

Consider `C=CC(N)CCC(=O)O` (centres undefined), for which the molecule was called inactive in assay [1], in assay [2] and in assay [3].

In the case of `CC(C)NCC(O)c1ccc(NS(C)(=O)=O)cc1` (centres undefined), the result in assay [1], in assay [2] and in assay [3] was inactive.

Turning to `CC(=O)NC[C@H]1CN(c2ccc(N3CCOCC3)c(F)c2)C(=O)O1`, the outcome in assay [1], in assay [2] and in assay [3] was inactive.

As to `C[C@]12C=CC(=O)N[C@@H]1CC[C@@H]1[C@@H]2CC[C@]2(C)[C@@H](C(=O)Nc3cc(C(F)(F)F)ccc3C(F)(F)F)CC[C@@H]12`, the outcome in assay [1], in assay [2] and in assay [3] was inactive.

Consider `CC(C)CN(C[C@@H](O)[C@H](Cc1ccccc1)NC(=O)O[C@H]1CO[C@H]2OCC[C@H]21)S(=O)(=O)c1ccc(N)cc1`, for which the molecule was classed as inactive in assay [1], in assay [2] and in assay [3].

Take `OC[C@H]1O[C@@H](n2cnc3c2NC=NC[C@H]3O)C[C@@H]1O`: the result in assay [1], in assay [2] and in assay [3] was inactive.

Consider `Nc1ccc(C(=O)O)c(O)c1`, for which the result in assay [1], in assay [2] and in assay [3] was inactive.

As to `NC(N)=Nc1nc(CSCC/C(N)=N/S(N)(=O)=O)cs1`, the result in assay [1], in assay [2] and in assay [3] was inactive.

Consider `CCC(=O)NCCC1CCc2ccc3c(c21)CCO3` (centres undefined), for which the call in assay [1], in assay [2] and in assay [3] was inactive.

Regarding `CN(C)CCc1c[nH]c2ccc(Cn3cncn3)cc12`, the molecule was called inactive in assay [1], in assay [2] and in assay [3].

As for `CN[C@H](CC(C)C)C(=O)N[C@H]1C(=O)N[C@@H](CC(N)=O)C(=O)N[C@H]2C(=O)N[C@H]3C(=O)N[C@H](C(=O)N[C@@H](C(=O)O)c4cc(O)cc(O)c4-c4cc3ccc4O)[C@H](O)c3ccc(c(Cl)c3)Oc3cc2cc(c3O[C@@H]2O[C@H](CO)[C@@H](O)[C@H](O)[C@H]2O[C@H]2C[C@](C)(N)C(O)[C@H](C)O2)Oc2ccc(cc2Cl)[C@H]1O` (some centres undefined), the molecule was classed as inactive in assay [1], in assay [2] and in assay [3].

The record behind these values is PubChem BioAssay (NCATS).
